For 39 compounds, growth results are on record in PubChem BioAssay (NCI).

Where “and” joins values, the source holds several entries; their conditions need not be identical. Equal entries are not always repeated. The panel holds about 83,000 compounds, 20% with a hit somewhere; the sample as a whole holds those more often.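 Compound tested at a single concentration for 48 hours in 96-well plates; a percent growth value below 10 was scored as active.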 Unmarked numbers belong to inactive results. Calls of active or inactive are those of the source.

The assay relates to MDA-MB-468 breast. The assay can be described thus: NCI-60 one-dose screen, 48 h (100 = growth as untreated, 0 = no growth, -100 = all killed). The note with it: 10 µM unless noted.
As for `COC1=CC(c2ccc[nH]2)=N/C1=C\c1[nH]c(C)c(C(=O)CCC(=O)Oc2ccc3c(c2)CCC2C3CC[C@]3(C)[C@@H](O)CC[C@@H]23)c1C` (some centres undefined), the growth is 39.4%. The same measure for `OCC(Nc1ncnc2ccc(-c3cnc4cnccn34)cc12)c1ccccc1` (centres undefined): -2.48% (active); for `O=c1c2cc(F)ccc2sc2c(NCCCNCCO)nc3ccc(F)cc3c12`: 39.7%. As for `CCSc1nc(-c2ccco2)n2nc(-c3ccco3)cc2n1`, the figure is -67.7% (active); as for `CCN(CC)c1ccc(N=O)cc1`, 23.7%.

For the compound `COc1ccc(Cn2cc(COc3cc(/C=C/C(=O)c4cc(OC)c(OC)c(OC)c4)ccc3OC)nn2)cc1`, the growth is 49%. The same measure for `Cc1ccc(NC(=O)N[C@@H](Cc2cc(F)cc(F)c2)C(=O)NC2C(=O)N3C[C@H](O)C[C@H]3C(=O)N3CCCC[C@H]3C(=O)N[C@@H](CO)C(=O)N3C[C@H](C)C[C@H]3C(=O)O[C@H]2C)c(F)c1` (some centres undefined): -2.72% (active).

For the compound `C=C(C)[C@@H]1CC[C@]2(C(=O)N3CCCNCC3)CC[C@]3(C)[C@H](CC[C@@H]4[C@@]5(C)CCC(=O)C(C)(C)[C@@H]5CC[C@]43C)[C@@H]12`, the growth was 90.8%. The same measure for `O=C(Cn1cc(CN2C(=O)c3ccc([N+](=O)[O-])cc3C2=O)nn1)Nc1ccc(F)cc1Cl`: 97.9%; for `C=C(C)[C@@H]1CC[C@]2(CO)CC[C@]3(C)[C@H](CC[C@@H]4[C@@]5(C)CC[C@H](NCO)C(C)(C)[C@@H]5CC[C@]43C)[C@@H]12`: -74.8% (active). The same measure for `CN(C)CC(=O)Nc1ccc(Cn2nnc3c2C(=O)c2nnn(Cc4ccc(NC(=O)CN(C)C)cc4)c2C3=O)cc1`: -79% (active); for `CN(C)c1oc(C2OC2c2ccccc2)nc1C#N` (centres undefined): 90.3%. The same measure for `CCN(CC)c1ccc2c(c1)Oc1nc(N)c(C#N)c(N)c1C2Sc1ccc(F)cc1` (centres undefined): -70.1% (active). As to `O=C(Nc1ncc([N+](=O)[O-])s1)c1cccc([N+](=O)[O-])c1`, the growth was 28.1%. The same measure for `Cc1cc(Nc2nc(N3CCNCC3)nc3ccccc23)n[nH]1`: 76.6%. The same measure for `O=S(=O)(NCCNc1nccc(-c2c(-c3cccc(O)c3)nc3occn23)n1)c1cccc(F)c1`: 97%; for `N#Cc1c(N)[nH]c(S)c1C#N`: 103%; for `Cc1ccc(-c2nc(N3CCN(CC(=O)Nc4ccc(Cl)cc4)CC3)c3ccccc3n2)cc1`: 93.3%. As for `COc1cc(C2CC(c3cccc(Nc4ccncc4)c3)=NN2c2ccccc2)cc(OC)c1OC` (centres undefined), the figure is 25.8%; as for `CO[C@@]12[C@@H]3NC3CN1C1=C(C(=O)C(N)=C(C)C1=O)[C@@H]2COC(N)=O` (some centres undefined), -14.1% (active); as for `O=C1NCC2CCCC1C2` (centres undefined), 105%. For `O=C(CC1Sc2ccccc2NC1=O)NNc1ccc(F)cc1` (centres undefined), the growth was 92.7%. Regarding `Clc1ccc(-c2c3ccc(=[N+]4CCCCC4)cc-3oc3cc(N4CCCCC4)ccc23)cc1`, the growth was -87.4% (active).

For `c1ccc2c(CC3=NCCN3)cccc2c1`, the growth is 92.3% and 101%.

For the compound `O=S(=O)(O)c1cccnc1`, the growth was 124%.

Take `CC(C)C[C@H](C(=O)N[C@@H](C)C(N)=O)N1CC=CCN(O)S1(=O)=O`: the growth was 109% [5 µM]. As for `Cc1nc2cc(Nc3nc(NCCO)nc(Nc4ccc(F)cc4)n3)ccc2n1Cc1ccccc1`, the figure is 99.2%. As for `COc1ccc(/C=N/NC(=O)Cn2c(-c3ccc(S(C)(=O)=O)cc3)nc3cc(Cl)ccc32)cc1`, the figure is -18.5% (active). As to `Cc1ccc(NC(=O)c2cc(-c3nc4ccccc4s3)c(=O)n(NS(=O)(=O)c3ccc(Cl)cc3)c2N)cc1`, the growth is 109%. As for `CCN(CC)c1ccc(/C=N/NC(=O)C[N+](C)(C)C)cc1`, the growth is 112%. As for `CC(=O)CCC(=O)OCc1cc(=O)c(O)co1`, the figure is 101%; as for `CC1(C)C=CC[C@]2(C)[C@H]3CC[C@@H]4[C@H]5[C@H](C(=O)/C=C/c6cccnc6)CC[C@]5(CO)CC[C@@]4(C)[C@]3(C)CC[C@@H]12`, -60.7% (active); as for `O=C1/C(=C/c2ccc([N+](=O)[O-])o2)Oc2ccc(Br)cc21`, 65.3%. As for `COc1ccc(-n2nc(C(=O)NCC(=O)Nc3nc4cc(OC)ccc4s3)c3ccccc3c2=O)cc1`, the figure is -8.37% (active); as for `COc1cc(/C=C/c2cc(/C=C/c3ccc(O)c(OC)c3)n(C(=O)Cc3ccccc3)n2)ccc1O`, -4.29% (active); as for `COc1ccc(NC(=O)c2sc3nc(C)c(C(=O)c4ccc(OC)cc4)cc3c2N)cc1`, 13.2%. On to `COc1ccc2nc3cc(Cl)ccc3c(N)c2c1`, for which the growth is -88.9% (active). For `CNC(=O)CN1CCC(Oc2cc3c(Nc4cccc(Cl)c4F)ncnc3cc2OC)CC1`, the growth is -22.9% (active). As for `O=c1c2cc(F)ccc2sc2c(NCCCNCCO)nc3ccc(Cl)cc3c12`, the figure is 68.2%.
